Measurements published in PubChem BioAssay AID1490 (National Center for Advancing Translational Sciences (NCATS), 2009).
About 11,000 (3.5%) of roughly 310,000 compounds were called active. Roughly 4% stayed inconclusive and do not appear here. This is one part of a sample in which actives are shown more often than they occur. Where a structure was tested more than once in an assay, its records may differ in their call. Unmarked numbers belong to inactive results. Calls follow the shape of the dose curve; as a rule, active = well fitted inhibition curve with a large enough effect; inconclusive = small, poorly fitted or top-dose-only effect, or another doubt; inactive = no such curve, though single readings can be large or run the other way.

These molecules were tested against 4'-phosphopantetheinyl transferase ffp (Bacillus subtilis) (UniProt Q9F4F7) (assay: qHTS Assay for Inhibitors of Bacillus subtilis Sfp phosphopantetheinyl transferase (PPTase)). Conditions: Biochemical Sfp PPTase activity.
Text: Assay Submitter: Michael Burkart, University of California, San Diego
Screening Center PI: Austin, C.P.
Screening Center: NIH Chemical Genomics Center [NCGC]
The covalent attachment of a phosphopantetheinyl (4'-PP) arm to a variety of synthases and other proteins is a key posttranslational protein modification. The 4'-PP is installed on the proteins post-translationally from coenzyme A (CoA) on a conserved serine residue by action of phosphopantetheinyl transferase (PPTase) enzymes. Phosphopantetheinylation is essential for synthase activity, and removal of the PPTase gene precludes natural product synthesis in microorganisms, or in the case of fatty acid biosynthesis, renders the organism unviable. PPTase enzymes belong to a distinct structural superfamily. Within bacteria, these enzymes are grouped into two classes based upon primary structure, the AcpS-Type and Sfp-Type PPTases.
Sfp-type PPTases, corresponding to an activator of surfactin production in Bacillus subtilis, are responsible for modifying type I polyketide and nonribosomal peptide synthases of prokaryotes. Sfp-type PPTases are responsible for the activation of a variety of pathogen-associated virulence factors. Among these compounds are toxins such as mycolactone from Mycobacterium ulcerans, siderophores such as vibriobactin from Vibrio cholerae or mycobactin from Mycobacterium tuberculosis, as well as the mycolic acids which form the waxy cell wall of Mycobacteria. The biosyntheses of these natural products are considered attractive targets for drug design.
In search of small molecule Sfp-PPTase inhibitors, a fluorescence quenching assay was developed for detection of Bacillus subtilis Sfp-PPTase enzymatic activity in a miniaturized high-throughput format. The consensus ybbr acceptor peptide […] was N-terminally labeled with Black Hole Quencher-2 (BHQ-2) and used in combination with rhodamine-labeled coenzyme A as a co-substrate.
Inhibition of Sfp-PPTase was detected by recording the fluorescence intensity change over a 30-minute reaction period at a 525 nm excitation and 598 nm emission. Reagents were supplied by Michael Burkart and Timothy Foley, University of California at San Diego.
This BioAssay deposition is for validation of the developed Sfp-PPtase assay.
Assay Buffer: 50 mM Hepes-Na pH 7.6, 10 mM MgCl2, 0.01% Nonidet P-40, and 0.01% BSA.
3 uL of Sfp-PPTase enzyme (final concentration 15 nM) and 1 uL of substrate mixture (final concentration for rhodamine-CoA and BHQ-2-YbbR 5 uM and 12.5 uM, respectively) dispensed in columns 1, 2, 5 - 48. Columns 1 and 2 used to generate neutral control (uninhibited reaction)
Three uL of reagents, consisting of buffer (in columns 3 and 4 as negative control) and Sfp-PPTase (in columns 1, 2, 5 - 48) were dispensed into 1,536-well Greiner black solid bottom plate. Compounds (23 nL) were transferred via Kalypsys pintool equipped with 1,536-pin array. The plate was incubated for 15 min at room temperature, followed by the addition of 1 uL substrate to start the reaction. The plate was then centrifuged at 1000 rpm for 15 seconds, and the fluorescence intensity recorded on a ViewLux High-throughput CCD imager (Perkin-Elmer) using standard BODIPY optics (525 nm excitation and 598 nm emission). The plate was then incubated for 30 minutes, and a second read on the ViewLux was performed. The fluorescence intensity difference over the 30-minute period was used to calculate the respective reaction rate for each well.
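Also: the enzyme is Sfp with the accession as filed and its product quenches rhodamine fluorescence.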
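For largest response in the series, negative = inhibition in this document: 0% = enzyme reaction without inhibitor and -100% = no enzyme wells.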
Potency is read from the fitted curve at half-maximal effect.

Row | Structure (SMILES) | largest response in the series, negative = inhibition | Potency
1 | CCN(CC)c1nc(C)cc(OP(=S)(OC)OC)n1 | 6.37% | 
2 | C1CC[C@H]([C@@]23C[C@H](C[C@H]4CCCN[C@H]42)[C@@H]2CCCCN2C3)NC1 | 15.7% | 
3 | CCOP(=O)(OCC)C(O)c1ccc(OC)cc1OC (stereo not drawn) | 9.04% | 
4 | CC12CN3CC(C)(CN(C1)C3c1cccs1)C2 (stereo not drawn) | 10.2% | 
5 | CO[C@H]1[C@@H](O)[C@@H](C)O[C@H](O[C@H]2[C@H](Oc3cccc4c(O)c5c(=O)oc6ccc(C)c7c(=O)oc(c34)c5c67)O[C@H](C)[C@H](O)[C@@H]2O)[C@@H]1O | -22.5% | 
6 | CCC(=O)CC(c1ccc([N+](=O)[O-])cc1)c1c(O)c2ccccc2oc1=O (stereo not drawn) | 6.92% | 
7 | CCCCCCCCCCCCN=C(N)N | -27% | 
8 | O=C1NC(=O)N(Cc2ccco2)C(=O)/C1=C\c1cccn1CCOc1ccccc1 |  | 20 µM (active)
9 | COC1=C[C@]23CCCN2CCc2cc4c(cc2[C@@H]3[C@@H]1O)OCO4 | 1.35% | 
10 | Cc1ccc2c(c1)=C/C(=C\c1c(O)[nH]c(=O)[nH]c1=O)C(=O)N=2 |  | 28.2 µM (active)
11 | CCN1C[C@]2(C)CC[C@H](O)[C@@]34[C@@H]5CC6[C@@H](OC)C[C@@](O)([C@@H]5[C@@H]6O)[C@H](C[C@@H]23)[C@H]14 | 12.6% | 
12 | COC1CC(OC2CC[C@@]3(C=O)C4CC[C@]5(C)C(C6=CC(=O)OC6)CC[C@@]5(O)C4CC[C@]3(O)C2)OC(C)C1O (stereo partly drawn) | 2.96% | 
13 | Cc1cccc(-n2c(O)c(C=NC34CN5CN(CN(C5)C3)C4)c(=O)[nH]c2=O)c1 | 9.77% | 
14 | C=CCN1CCC2(C)c3cc(O)ccc3CC1[C@@H]2C (stereo partly drawn) | 3.98% | 
15 | O=C1NC(=O)N(Cc2ccco2)C(=O)/C1=C\c1ccc(-c2ccc(F)cc2)o1 |  | 31.6 µM (active)
16 | Cc1cccc([C@H](C)c2cnc[nH]2)c1C | 9.27% | 
17 | Cc1ncsc1CCCl |  | 79.4 µM (active)
18 | COc1ccc(C2N3CC(C)(C)CN23)cc1 (stereo not drawn) | 0.855% | 
19 | C[N+]12CN3CN(CN(C3)C1)C2 | 12.8% | 
20 | O=C(O)CCn1cc(C=C2C(=O)NC(=S)NC2=O)c(-c2cccc(Br)c2)n1 |  | 25.1 µM (active)
21 | c1cncc(CNC2=NCCC2)c1 | 12.2% | 

Row | Structure (SMILES) | largest response in the series, negative = inhibition | Potency
22 | C[C@@]12CCC3C(CC[C@@H]4CC(O)CC[C@@]34C)C1CCC2O (stereo partly drawn) | 7.22% | 
23 | C=CCN1C(=O)NC(=O)/C(=C/c2ccc(OCC(=O)Nc3ccc(C)cc3)cc2)C1=O |  | 35.5 µM (active)
24 | c1csc(CN2CC3(CCNCC3)C2)n1 | 12.2% | 
25 | Cc1cc(C=C2C(=O)NC(=O)NC2=O)c(C)n1-c1ccncc1 |  | 56.2 µM (active)
26 | CN1CCN(C(=O)O[C@@H]2c3nccnc3C(=O)N2c2ccc(Cl)cn2)CC1 | -8.07% | 
27 | CN(C)CC1CCCCC1=O (stereo not drawn) | 9.1% | 
28 | CN1C2CC3CC1C(O3)C2O (stereo not drawn) | -0.102% | 
29 | c1ccc(CN2CC[C@@]3(CCCNC3)C2)cc1 | 1.98% | 
30 | COc1ccc(NC(=O)N2CCC3(CC2)OCCO3)c(OC)c1 | -7.26% | 
31 | COc1ccc(C2Oc3c(I)c(OC)cc(OC)c3CC2O)cc1OC (stereo not drawn) | -16.3% | 
32 | CN1[C@@H]2CC[C@H]1CC(OC(=O)c1cc(Cl)cc(Cl)c1)C2 (stereo partly drawn) | 10.2% | 
33 | CN(C)/C=C(\C=[N+](C)C)c1[nH]ncc1[N+](=O)[O-] | 0.787% | 
34 | COC(=O)c1ccc2[se]c(CC3CCCCC3)c(I)c2c1 | -1.34% | 
35 | CC(=O)Oc1ccccc1C(=O)Nc1ncc([N+](=O)[O-])s1 | -19.7% | 50.1 µM (active)
36 | O=c1c2ccccc2nc(/C=C/c2ccc(F)cc2)n1-c1ccccc1O | -2% | 
37 | c1cc2c(cc1CCNC1CCCCCC1)OCO2 | -0.383% | 
38 | Fc1ccc(C(OCCN2CCN(C/C=C\c3ccccc3)CC2)c2ccc(F)cc2)cc1 |  | 89.1 µM (active)
39 | CC(=O)c1c(O)n(C2CCCCCC2)c(=O)[nH]c1=O | 6.22% | 
40 | CCN1C[C@@]2(COC)CC[C@H](OC)[C@]34[C@@H]1[C@]1(OCO[C@@]15C[C@@H](OC)C1C[C@H]3[C@H]5[C@@H]1OC)[C@H](O)[C@@H]24 | 4.99% | 
41 | c1csc(CN2CCCC3(CCNCC3)C2)n1 | 3.74% | 
42 | c1ccc2sc(C3CCCNC3)nc2c1 (stereo not drawn) | 9.62% | 
